# Source: ChEMBL document CHEMBL1961873, “Compounds: GSK PKIS; Assays: Nanosyn kinase panel” (2012)
# How the values were obtained:
# [1] = target: Sphingosine kinase 1 (Homo sapiens) (UniProt Q9NYA1); settings: at 1 µM;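 note: mean SPHK1 inhibition value reported from the GSK PKIS kinase panel screen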
# [2] = target: T1, Sphingosine kinase 2 (Homo sapiens) (UniProt Q9NRA0); settings: at 0.1 µM
# T1 sequence (whole entry): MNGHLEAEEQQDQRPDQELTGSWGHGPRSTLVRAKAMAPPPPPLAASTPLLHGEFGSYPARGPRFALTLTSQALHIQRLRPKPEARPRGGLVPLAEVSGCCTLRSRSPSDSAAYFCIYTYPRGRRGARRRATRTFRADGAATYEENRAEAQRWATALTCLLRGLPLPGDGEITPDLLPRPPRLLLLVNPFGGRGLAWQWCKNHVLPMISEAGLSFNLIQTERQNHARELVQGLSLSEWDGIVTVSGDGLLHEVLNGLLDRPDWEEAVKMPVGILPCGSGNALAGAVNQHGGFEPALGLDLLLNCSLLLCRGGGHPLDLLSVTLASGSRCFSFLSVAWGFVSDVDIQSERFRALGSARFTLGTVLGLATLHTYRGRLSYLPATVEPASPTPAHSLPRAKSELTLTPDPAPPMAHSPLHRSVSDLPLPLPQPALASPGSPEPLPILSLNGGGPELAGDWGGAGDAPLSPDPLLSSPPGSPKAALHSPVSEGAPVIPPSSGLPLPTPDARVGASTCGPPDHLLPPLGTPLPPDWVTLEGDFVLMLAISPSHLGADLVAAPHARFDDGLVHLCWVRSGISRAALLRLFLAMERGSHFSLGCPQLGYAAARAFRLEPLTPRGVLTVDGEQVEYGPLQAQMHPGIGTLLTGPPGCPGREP
# [3] = target: T1, Sphingosine kinase 2 (Homo sapiens); settings: at 1 µM
# [4] = target: Casein kinase II subunit alpha (Homo sapiens) (UniProt P68400); settings: at 0.1 µM
# [5] = target: Casein kinase II subunit alpha (Homo sapiens) (UniProt P68400); settings: at 1 µM
# [6] = target: T2, Inhibitor of nuclear factor kappa-B kinase subunit alpha (Homo sapiens) (UniProt O15111); settings: at 0.1 µM
# T2 sequence (whole entry): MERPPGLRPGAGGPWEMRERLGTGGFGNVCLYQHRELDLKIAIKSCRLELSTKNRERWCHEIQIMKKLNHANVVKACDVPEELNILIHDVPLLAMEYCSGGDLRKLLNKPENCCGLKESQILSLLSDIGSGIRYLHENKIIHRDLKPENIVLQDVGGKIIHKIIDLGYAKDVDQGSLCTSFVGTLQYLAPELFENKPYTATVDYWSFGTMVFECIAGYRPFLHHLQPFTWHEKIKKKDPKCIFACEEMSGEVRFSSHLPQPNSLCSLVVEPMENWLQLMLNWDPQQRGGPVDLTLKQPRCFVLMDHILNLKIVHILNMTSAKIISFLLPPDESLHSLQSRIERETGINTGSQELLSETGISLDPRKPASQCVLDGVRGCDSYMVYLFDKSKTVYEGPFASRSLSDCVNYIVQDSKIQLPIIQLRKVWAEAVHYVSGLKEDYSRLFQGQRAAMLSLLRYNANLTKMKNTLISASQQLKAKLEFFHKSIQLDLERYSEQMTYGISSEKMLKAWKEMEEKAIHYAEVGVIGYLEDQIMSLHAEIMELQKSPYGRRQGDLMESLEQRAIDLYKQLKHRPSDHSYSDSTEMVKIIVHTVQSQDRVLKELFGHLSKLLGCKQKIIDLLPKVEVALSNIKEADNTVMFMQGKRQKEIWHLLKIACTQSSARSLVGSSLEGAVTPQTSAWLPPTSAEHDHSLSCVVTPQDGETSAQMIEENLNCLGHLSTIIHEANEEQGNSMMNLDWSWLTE
# [7] = target: T2, Inhibitor of nuclear factor kappa-B kinase subunit alpha (Homo sapiens); settings: at 1 µM
# [8] = target: T3, Inhibitor of nuclear factor kappa-B kinase subunit beta (Homo sapiens) (UniProt O14920); settings: at 0.1 µM
# T3 sequence (whole entry): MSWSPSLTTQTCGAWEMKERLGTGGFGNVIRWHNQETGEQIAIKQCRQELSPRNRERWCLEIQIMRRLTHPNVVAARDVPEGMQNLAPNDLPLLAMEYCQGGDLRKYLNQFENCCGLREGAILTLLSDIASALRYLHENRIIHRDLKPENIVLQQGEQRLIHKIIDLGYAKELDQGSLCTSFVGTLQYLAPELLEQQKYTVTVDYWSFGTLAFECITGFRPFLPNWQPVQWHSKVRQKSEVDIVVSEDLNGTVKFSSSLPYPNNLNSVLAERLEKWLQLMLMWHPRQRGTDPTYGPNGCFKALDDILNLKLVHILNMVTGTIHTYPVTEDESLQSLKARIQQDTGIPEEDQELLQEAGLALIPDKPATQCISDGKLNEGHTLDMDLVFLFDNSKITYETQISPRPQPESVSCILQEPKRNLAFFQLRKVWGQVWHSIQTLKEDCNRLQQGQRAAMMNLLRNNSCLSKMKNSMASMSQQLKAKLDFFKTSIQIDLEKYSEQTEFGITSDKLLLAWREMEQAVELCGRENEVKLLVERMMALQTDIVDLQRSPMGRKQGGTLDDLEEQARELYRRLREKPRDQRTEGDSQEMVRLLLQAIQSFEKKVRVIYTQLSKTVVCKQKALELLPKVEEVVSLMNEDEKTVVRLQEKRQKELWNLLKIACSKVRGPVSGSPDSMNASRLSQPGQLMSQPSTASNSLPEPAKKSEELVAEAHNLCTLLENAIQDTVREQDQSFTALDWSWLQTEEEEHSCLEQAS
# [9] = target: T3, Inhibitor of nuclear factor kappa-B kinase subunit beta (Homo sapiens); settings: at 1 µM
# [10] = target: T4, Inhibitor of nuclear factor kappa-B kinase subunit epsilon (Homo sapiens) (UniProt Q14164); settings: at 0.1 µM
# T4 sequence (whole entry): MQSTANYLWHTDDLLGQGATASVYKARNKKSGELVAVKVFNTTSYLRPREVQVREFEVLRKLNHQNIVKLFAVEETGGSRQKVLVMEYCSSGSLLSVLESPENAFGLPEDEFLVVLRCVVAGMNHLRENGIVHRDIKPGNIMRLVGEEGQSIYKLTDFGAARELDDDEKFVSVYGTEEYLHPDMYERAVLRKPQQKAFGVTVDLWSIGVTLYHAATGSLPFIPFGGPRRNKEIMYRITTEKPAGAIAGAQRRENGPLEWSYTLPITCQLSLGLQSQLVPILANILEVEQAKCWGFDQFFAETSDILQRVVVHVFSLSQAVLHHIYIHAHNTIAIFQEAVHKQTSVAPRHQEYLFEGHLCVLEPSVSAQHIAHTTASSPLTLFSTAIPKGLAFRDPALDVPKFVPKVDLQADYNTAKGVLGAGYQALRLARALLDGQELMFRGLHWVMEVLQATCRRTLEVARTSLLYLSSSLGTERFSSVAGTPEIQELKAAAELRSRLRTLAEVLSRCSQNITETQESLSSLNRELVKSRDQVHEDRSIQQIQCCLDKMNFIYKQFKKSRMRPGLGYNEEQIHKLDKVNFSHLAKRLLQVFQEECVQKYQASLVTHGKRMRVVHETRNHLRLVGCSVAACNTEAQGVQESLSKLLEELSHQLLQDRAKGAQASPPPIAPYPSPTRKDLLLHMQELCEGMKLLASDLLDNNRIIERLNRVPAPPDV
# [11] = target: T4, Inhibitor of nuclear factor kappa-B kinase subunit epsilon (Homo sapiens); settings: at 1 µM
# [12] = target: T5, Serine/threonine-protein kinase Nek1 (Homo sapiens) (UniProt Q96PY6); settings: at 0.1 µM
# T5 sequence (whole entry): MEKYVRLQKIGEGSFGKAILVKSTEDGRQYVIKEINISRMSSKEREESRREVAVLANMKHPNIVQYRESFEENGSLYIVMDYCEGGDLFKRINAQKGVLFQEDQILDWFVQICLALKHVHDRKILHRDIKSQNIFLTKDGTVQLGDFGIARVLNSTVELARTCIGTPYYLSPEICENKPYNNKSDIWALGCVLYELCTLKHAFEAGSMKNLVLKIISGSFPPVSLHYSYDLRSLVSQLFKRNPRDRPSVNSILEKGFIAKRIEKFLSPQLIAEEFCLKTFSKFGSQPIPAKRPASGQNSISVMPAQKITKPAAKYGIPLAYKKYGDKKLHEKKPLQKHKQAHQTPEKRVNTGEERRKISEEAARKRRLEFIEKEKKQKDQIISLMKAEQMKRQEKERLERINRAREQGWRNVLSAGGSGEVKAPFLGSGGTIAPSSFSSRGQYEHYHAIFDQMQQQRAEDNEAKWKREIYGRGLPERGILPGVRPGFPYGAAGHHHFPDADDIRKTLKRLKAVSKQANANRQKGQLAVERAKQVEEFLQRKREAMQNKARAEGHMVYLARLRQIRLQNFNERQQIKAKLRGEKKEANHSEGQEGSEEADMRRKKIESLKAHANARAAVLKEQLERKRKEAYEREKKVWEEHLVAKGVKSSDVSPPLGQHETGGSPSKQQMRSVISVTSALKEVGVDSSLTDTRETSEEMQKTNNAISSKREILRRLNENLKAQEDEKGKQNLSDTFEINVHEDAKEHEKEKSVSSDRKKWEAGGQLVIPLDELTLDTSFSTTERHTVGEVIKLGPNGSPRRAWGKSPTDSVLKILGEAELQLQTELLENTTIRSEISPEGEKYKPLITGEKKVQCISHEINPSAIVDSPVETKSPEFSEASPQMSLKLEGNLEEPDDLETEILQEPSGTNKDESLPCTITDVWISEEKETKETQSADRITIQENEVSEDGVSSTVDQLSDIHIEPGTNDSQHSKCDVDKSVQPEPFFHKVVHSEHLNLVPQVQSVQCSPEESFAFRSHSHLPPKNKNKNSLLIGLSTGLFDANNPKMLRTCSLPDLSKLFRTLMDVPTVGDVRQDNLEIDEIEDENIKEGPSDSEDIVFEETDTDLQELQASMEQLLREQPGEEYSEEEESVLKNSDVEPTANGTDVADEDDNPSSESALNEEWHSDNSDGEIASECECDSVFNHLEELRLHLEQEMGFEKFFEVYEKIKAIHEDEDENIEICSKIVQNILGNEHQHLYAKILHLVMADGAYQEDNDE
# [13] = target: T5, Serine/threonine-protein kinase Nek1 (Homo sapiens); settings: at 1 µM
# [14] = target: T6, Serine/threonine-protein kinase Nek2 (Homo sapiens) (UniProt P51955); settings: at 0.1 µM
# T6 sequence (whole entry): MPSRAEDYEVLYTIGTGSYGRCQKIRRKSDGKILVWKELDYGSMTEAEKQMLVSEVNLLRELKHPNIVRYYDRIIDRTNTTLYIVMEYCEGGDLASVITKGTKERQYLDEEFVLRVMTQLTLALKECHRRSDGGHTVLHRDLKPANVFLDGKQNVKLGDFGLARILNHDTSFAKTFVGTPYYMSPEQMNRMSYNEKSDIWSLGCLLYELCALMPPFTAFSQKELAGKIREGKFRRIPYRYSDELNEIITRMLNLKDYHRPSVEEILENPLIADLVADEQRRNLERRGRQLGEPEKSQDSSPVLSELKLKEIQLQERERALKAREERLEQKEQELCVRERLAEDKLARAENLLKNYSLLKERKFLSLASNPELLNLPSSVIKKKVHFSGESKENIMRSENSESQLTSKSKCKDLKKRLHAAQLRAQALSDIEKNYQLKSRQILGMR
# [15] = target: T6, Serine/threonine-protein kinase Nek2 (Homo sapiens); settings: at 1 µM
# [16] = target: Serine/threonine-protein kinase Nek6 (Homo sapiens) (UniProt Q9HC98); settings: at 0.1 µM
# [17] = target: Serine/threonine-protein kinase Nek6 (Homo sapiens) (UniProt Q9HC98); settings: at 1 µM
# [18] = target: Serine/threonine-protein kinase Nek7 (Homo sapiens) (UniProt Q8TDX7); settings: at 0.1 µM
# [19] = target: Serine/threonine-protein kinase Nek7 (Homo sapiens) (UniProt Q8TDX7); settings: at 1 µM
# [20] = target: T7, Serine/threonine-protein kinase Nek9 (Homo sapiens) (UniProt Q8TD19); settings: at 0.1 µM;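 note: reported value is the mean percent inhibition of NEK9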
# T7 sequence (whole entry): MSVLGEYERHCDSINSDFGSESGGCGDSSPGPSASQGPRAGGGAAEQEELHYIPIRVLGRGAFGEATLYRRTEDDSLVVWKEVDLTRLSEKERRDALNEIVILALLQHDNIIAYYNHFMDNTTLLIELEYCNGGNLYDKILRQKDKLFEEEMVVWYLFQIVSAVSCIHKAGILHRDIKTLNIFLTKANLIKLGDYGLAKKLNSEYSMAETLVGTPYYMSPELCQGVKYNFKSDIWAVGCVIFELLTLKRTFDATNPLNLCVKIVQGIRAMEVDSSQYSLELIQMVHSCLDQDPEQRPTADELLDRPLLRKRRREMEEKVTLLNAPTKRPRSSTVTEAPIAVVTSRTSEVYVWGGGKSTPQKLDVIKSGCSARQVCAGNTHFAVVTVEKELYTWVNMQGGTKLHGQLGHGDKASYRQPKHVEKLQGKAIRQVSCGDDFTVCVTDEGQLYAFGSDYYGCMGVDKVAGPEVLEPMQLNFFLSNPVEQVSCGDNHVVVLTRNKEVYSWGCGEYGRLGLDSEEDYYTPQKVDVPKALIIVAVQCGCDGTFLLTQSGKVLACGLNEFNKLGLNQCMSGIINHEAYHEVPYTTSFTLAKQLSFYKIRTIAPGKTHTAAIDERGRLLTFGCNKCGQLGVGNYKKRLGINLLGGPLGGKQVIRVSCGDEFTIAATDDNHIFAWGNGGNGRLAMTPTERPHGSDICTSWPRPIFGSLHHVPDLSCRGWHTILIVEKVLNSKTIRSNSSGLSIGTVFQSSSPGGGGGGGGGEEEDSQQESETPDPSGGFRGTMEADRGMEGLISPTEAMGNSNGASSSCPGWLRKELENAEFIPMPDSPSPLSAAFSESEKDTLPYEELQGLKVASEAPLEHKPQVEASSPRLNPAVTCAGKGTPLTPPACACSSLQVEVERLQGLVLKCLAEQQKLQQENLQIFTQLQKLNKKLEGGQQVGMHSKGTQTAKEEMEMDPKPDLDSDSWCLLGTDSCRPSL
# Casein kinase II subunit alpha (Homo sapiens), sequence (P68400 whole entry, looked up): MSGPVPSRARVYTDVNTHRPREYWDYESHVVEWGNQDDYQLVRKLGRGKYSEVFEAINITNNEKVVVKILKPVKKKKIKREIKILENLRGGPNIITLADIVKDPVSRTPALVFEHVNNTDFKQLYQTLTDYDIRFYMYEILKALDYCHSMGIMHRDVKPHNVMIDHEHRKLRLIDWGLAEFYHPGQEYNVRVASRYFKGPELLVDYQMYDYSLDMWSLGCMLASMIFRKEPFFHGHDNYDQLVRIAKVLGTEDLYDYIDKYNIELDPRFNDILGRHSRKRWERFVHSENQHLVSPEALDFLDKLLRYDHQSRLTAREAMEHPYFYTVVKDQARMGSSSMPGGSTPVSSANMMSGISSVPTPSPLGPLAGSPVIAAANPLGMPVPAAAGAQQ
# Serine/threonine-protein kinase Nek6 (Homo sapiens), sequence (Q9HC98 whole entry): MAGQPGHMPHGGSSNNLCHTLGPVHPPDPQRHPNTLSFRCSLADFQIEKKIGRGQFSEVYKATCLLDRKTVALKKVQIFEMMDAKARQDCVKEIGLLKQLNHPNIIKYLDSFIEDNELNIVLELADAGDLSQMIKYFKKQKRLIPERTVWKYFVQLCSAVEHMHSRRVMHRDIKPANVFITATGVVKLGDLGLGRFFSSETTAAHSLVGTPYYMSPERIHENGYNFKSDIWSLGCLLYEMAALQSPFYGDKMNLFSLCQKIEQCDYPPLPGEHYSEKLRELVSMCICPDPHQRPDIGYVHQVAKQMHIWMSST
# Serine/threonine-protein kinase Nek7 (Homo sapiens), sequence (Q8TDX7 whole entry, looked up): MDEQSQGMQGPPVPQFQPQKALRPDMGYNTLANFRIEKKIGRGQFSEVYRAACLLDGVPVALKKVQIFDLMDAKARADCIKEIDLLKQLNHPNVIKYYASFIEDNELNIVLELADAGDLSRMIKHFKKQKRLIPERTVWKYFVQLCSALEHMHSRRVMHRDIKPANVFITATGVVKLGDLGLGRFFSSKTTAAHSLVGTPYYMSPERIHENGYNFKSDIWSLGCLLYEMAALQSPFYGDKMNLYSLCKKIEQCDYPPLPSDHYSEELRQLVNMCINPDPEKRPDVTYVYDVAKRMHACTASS
# Sphingosine kinase 1 (Homo sapiens), sequence (Q9NYA1 whole entry): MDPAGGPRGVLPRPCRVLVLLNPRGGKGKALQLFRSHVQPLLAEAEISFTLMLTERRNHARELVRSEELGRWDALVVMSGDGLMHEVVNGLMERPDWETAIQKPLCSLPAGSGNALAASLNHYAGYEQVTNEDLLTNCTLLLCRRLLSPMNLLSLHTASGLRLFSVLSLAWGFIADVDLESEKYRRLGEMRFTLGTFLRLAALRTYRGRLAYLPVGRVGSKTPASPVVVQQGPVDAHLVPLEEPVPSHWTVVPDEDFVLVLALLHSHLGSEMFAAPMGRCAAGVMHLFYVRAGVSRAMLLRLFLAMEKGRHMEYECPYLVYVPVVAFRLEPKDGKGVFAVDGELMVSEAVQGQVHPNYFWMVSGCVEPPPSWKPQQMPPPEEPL
structure (smiles),measurement,setting,value
CC1=C(C(=O)Nc2ccc3[nH]ncc3c2)C(c2ccc(F)cc2)NC(=O)N1 (stereo not given),inhibition,[1],-2.09%
same,inhibition,[2],-0.06%
same,inhibition,[3],-0.16%
same,inhibition,[4],1.87%
same,inhibition,[5],0.86%
same,inhibition,[6],0.45%
same,inhibition,[7],7.79%
same,inhibition,[8],1.68%
same,inhibition,[9],1.73%
same,inhibition,[10],1.7%
same,inhibition,[11],4.43%
same,inhibition,[12],2.09%
same,inhibition,[13],4.56%
same,inhibition,[14],3.07%
same,inhibition,[15],2.73%
same,inhibition,[16],0.8%
same,inhibition,[17],0.71%
same,inhibition,[18],3.54%
same,inhibition,[19],2.72%
same,inhibition,[20],2.85%
